Hits are enriched below; roughly 0.82% of the tested compounds scored in any of these assays.
GPT2 inh: GPT2 alanine aminotransferase inhibition; Q8TD30; Recombinant GPT2, coupled pyruvate oxidase/HRP Amplex Red fluorescence; Potency, µM (highest dose often 57.7 µM), without a hit: at the highest dose activity change, negative = inhibition, actives largely listed as inhibitors; hit rate 0.25% among 100,000; note: potency is the fitted concentration of half-maximal effect; nearly all actives have a fitted effect of over 60% in size
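Fluorescence read-out: pyruvate from GPT2 turnover coupled to pyruvate oxidase, HRP and Amplex Red (0.2mM ThPP, 0.2U/mL PO and HRP, 50uM Amplex final). Substrates 250uM a-KG, 2mM L-alanine; enzyme 10ng/uL; 30 min RT.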
IP6K1 inh: blocks human inositol hexakisphosphate kinase 1 | activity change, % (series mostly up to about 58 µM) | IP6K1 kinase, ADP-Glo luminescence, 2 h; stronger effect = lower value | AID 1645851 | hit rate 0.81% among 140,000; in the data active = activity change below about -25%
Target sequence (Q92551 whole entry, looked up): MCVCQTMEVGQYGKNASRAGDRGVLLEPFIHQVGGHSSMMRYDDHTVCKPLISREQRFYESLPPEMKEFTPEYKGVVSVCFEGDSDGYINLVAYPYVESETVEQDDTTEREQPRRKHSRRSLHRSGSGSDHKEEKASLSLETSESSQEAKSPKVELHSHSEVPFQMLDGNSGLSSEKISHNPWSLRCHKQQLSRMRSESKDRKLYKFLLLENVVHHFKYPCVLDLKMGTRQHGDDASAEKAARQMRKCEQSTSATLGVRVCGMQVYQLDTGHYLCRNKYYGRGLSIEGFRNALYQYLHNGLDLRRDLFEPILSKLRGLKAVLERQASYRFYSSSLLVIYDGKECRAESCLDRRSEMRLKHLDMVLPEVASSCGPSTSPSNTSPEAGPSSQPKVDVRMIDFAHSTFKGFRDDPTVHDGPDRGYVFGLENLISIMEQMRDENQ
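ADP-Glo luminescence measures ADP made by human IP6K1 during a 2 h RT reaction with ATP/IP6 (mix at 1.3 mM/130 uM); top library doses 57.5 and 19.1 uM final.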
IP6K1 inh cnf: human IP6K1 inhibition, confirmatory; shares compounds with IP6K1 inh; recombinant IP6K1 kinase, ADP-Glo luminescence, 2 h; Potency, µM (doses to about 49 µM), without a hit: at the top dose activity change, negative = inhibition, hits mostly inhibitors; hit rate 13% among 1,200; note: potency is the fitted concentration of half-maximal effect; nearly all actives have a fitted effect of over 65% in size
* hit, by the source's call; i = inactive; ? = inconclusive; . = no result given; ! = a repeat was not active; [ ] = remark or other dose. Unless noted, calls come from the whole dose curve; as a rule, active = well fitted curve in the direction sought with a large enough effect; inconclusive = small, poorly fitted or top-dose-only effect, or another doubt; inactive = no such curve, though single readings can be large; an effect the other way counts as inactive or inconclusive. % is set by controls: 0 for no effect and ±100 for the full control effect.

SMILES	GPT2 inh	IP6K1 inh	IP6K1 inh cnf
O=C1N(CC2CC2)CCCC12CCN(S(=O)(=O)N1CCOCC1)C2 (configuration not stated)	i	-3.3	.
O=C(O)C(Cc1cc(I)c(O)c(I)c1)c1ccccc1 (configuration not stated)	-15.7%	25.5	.
CCCc1noc(-c2ccn3c(CNC(=O)c4ccco4)nnc3c2)n1	-1.5%	29.5	.
C=CCn1c(=O)c2cnc(Nc3ccc(N4CCN(C)CC4)cc3)nc2n1-c1cccc(C(C)(C)O)n1	-5.9%	6.5	.
COc1ccc(NC(=O)CN2CCN(S(=O)(=O)c3ccc(Br)cc3)CC2)cc1	.	-29.5*	-14.5%
COc1cccc2c1C(=O)c1c(O)c3c(c(O)c1C2=O)C[C@@](O)(C(=O)CO)C[C@H]3O[C@H]1C[C@H](N)[C@H](O)[C@H](C)O1	i	.	.
CO/N=C(\C(=O)N[C@@H]1C(=O)N2C(C(=O)O)=C(CSc3nc(=O)c(O)nn3C)CSC12)c1csc(N)n1 (some centres not stated)	i	.	.
CN(C)c1ccc(CN2CCC(c3nc4ccncc4[nH]3)C2)cc1 (configuration not stated)	-26.3%	12.4	.
COc1ccc(N2CC3CCC(C2)N3Cc2cccc(-c3cccnc3)c2)cc1	6.31µM*	11.0	.
CCOc1ccccc1NC(=O)CSc1nc(=O)[nH]c2c1CCCC2	.	2.7	.
COc1ccc(C(=O)N2C3CCCC2CC(=O)C3)cc1	-5.0%[88.5 µM]	15.4	.
COc1ccccc1N1CCN(S(=O)(=O)c2ccc(F)c(C(=O)Nc3ccc(Cl)cc3C(F)(F)F)c2)CC1	.	-34.0*	.
COc1ccc(NC(=O)Cn2nc3c(cc2=O)CN(C(C)=O)CC3)cc1Cl	i	4.1	.
CCc1ccccc1N1CC(c2nc3ccccc3n2CCCCOc2ccccc2OC)CC1=O (configuration not stated)	.	-12.7	.
COCC(=O)N[C@@H]1C[C@H](COC)[C@@H](O)[C@H]1O	i	-0.1	.
O=C1c2cnc(-c3cccc(CO)c3)nc2OCCN1Cc1ccccc1	-5.0%[88.5 µM]	-13.7	.
Cc1noc(C)c1S(=O)(=O)N1CCCC(Cc2nncn2C(C)C)C1 (configuration not stated)	i	-3.6	.
Nc1ccc2cc3ccc(N)cc3nc2c1	?	17.9	.
COc1ccccc1-c1cnc(Nc2cc(F)cc(N3CCOCC3)c2)c2c1CCO2	1.5%[88.5 µM]	-12.6	.
Brc1ccc(CN2CCC(c3nc4ccncc4[nH]3)C2)cc1 (configuration not stated)	4.7%	-51.7*!	?
Cc1cc(C)cc(-n2c(C)nc3cc(C(=O)NCc4ccccc4Cl)ccc32)c1	.	30.4	.
COc1cc(OC)cc(C(=O)N2CCC(c3nc(C4CCOC4)no3)CC2)c1 (configuration not stated)	1.4%[11.5 µM]	18.8	.
CC(=O)NCC1CCCN(Cc2ccc(-c3ccccc3C#N)o2)C1 (configuration not stated)	i	16.8	.
COc1ccc(NC(=O)Nc2cccc(-c3ccc(N4CCOCC4)nn3)c2)cc1	i	-8.4	.
CCOc1ccc(/C=C/c2nc3ccccc3n2S(=O)(=O)c2cccc(Cl)c2)cc1	.	-31.1*	.
SMILES	GPT2 inh	IP6K1 inh	IP6K1 inh cnf
CCc1ccc(C(=O)Nc2cc(CN3CCN(C)CC3)cc(C(F)(F)F)c2)cc1C#Cc1cnc2ccnn2c1	?	-39.4*	?
Cc1ccc(N)cc1O	11.2µM*	-22.0	.
c1cc(Nc2cc(C3CC3)[nH]n2)nc(Nc2ccc3nc[nH]c3c2)n1	i	-26.6*	?
O=C(c1n[nH]c2ccccc12)N1CCC(Cc2nc(-c3ccncc3)n[nH]2)CC1	-13.9%	13.0	.
CCOC(=O)c1ccccc1NC(=O)c1c(-c2ccccc2)noc1C	.	-30.7*	-13.8%
Cc1c(Cn2c(C)nc3c(C(=O)O)cc(N4CCOCC4)cc32)cccc1C(F)(F)F	i	-7.5	-12.1%
CC(C)NC(=O)N1CCCCCNC(=O)[C@@H]2CCCC[C@@H]21	-0.8%	-16.0	.
CO/N=C(\C(=O)N[C@@H]1C(=O)N2C(C(=O)O)=C(COC(C)=O)CS[C@H]12)c1csc(N)n1	1.1%	.	.
Cc1oc2ncnc(N3CCOCC3)c2c1C(=O)N1CCN(c2cccc(C(F)(F)F)c2)CC1	.	-16.5	.
CCCN(CC1CCOC1)S(=O)(=O)c1ccc(F)cc1 (configuration not stated)	-5.0%	-0.5	.
CC1=C[C@@H](CNCc2ccccc2)[C@H](C(C)C)C[C@H]1Cc1nc2c(C)cccc2[nH]1	-2.3%[88.5 µM]	-8.6	.
N[C@@H](Cc1cc(I)c(O)c(I)c1)C(=O)O	?	-62.0*	-20.5%
c1ccc(-c2cc3c(cn2)NCCN(Cc2ccsc2)C3)cc1	-8.1%[88.5 µM]	-25.4*	-9.0%
COC[C@H]1C[C@@H](N(C)C)[C@H](O)[C@@H]1O	i	-25.4*	?
CC(C)NC(=O)C1CCN(c2nccc(Nc3ccccc3F)n2)CC1	1.9%	-5.2	.
COc1ccccc1-c1ccnc(N[C@H]2CO[C@H]3[C@@H]2OC[C@@H]3NC(=O)c2ccc(C(F)(F)F)cc2)n1	-7.8%	1.2	.
Cc1ccc(-c2ccc3nnc(CNC(=O)Cc4cccs4)n3n2)cc1C	2.5%	8.5	41.4%
CCC(C(=O)N1CCN(c2ccccc2)CC1)n1nc(C)n2c(cc3sccc32)c1=O (configuration not stated)	.	-8.1	.
Cc1cccc(C(=O)N2C(C(=O)NC(C)c3ccccc3)COC23CCC(C)CC3)c1 (configuration not stated)	i	-3.4	.
COc1ccccc1Nc1ncc2c(n1)CN(C(=O)c1ccc(Oc3ccccc3)cc1)CCN2	-17.1%	-3.3	.
CCCN(C(=O)c1cc2c(=O)n(CC)c3ccccc3c2s1)c1ccccc1F	.	18.3	.
COc1ccccc1Cn1c(C2CC(=O)N(c3ccccc3OC)C2)nc2ccccc21 (configuration not stated)	.	-43.1*	12.1%
COc1cccc(-c2noc(CC3CCN(C(=O)CCc4ccccc4)CC3)n2)c1	i	-15.6	.
CC[N+]1(C/C2=C/CCCCCC2)CCC(NC(=O)C2c3cc(Cl)ccc3Oc3ccc(Cl)cc32)CC1 (configuration not stated)	i	-0.6	.
COc1cccc(C(=O)N2CCC(c3nc(C4CCOC4)no3)CC2)c1 (configuration not stated)	i[11.5 µM]	-36.9*	-13.0%
Cc1ccc(CNc2oc(-c3ccc(COc4ccc(Cl)cc4)o3)nc2C#N)cc1	.	-29.9*	12.0%
CCOC(=O)c1ccc(O)cc1	i	6.3	.
CCOC(=O)c1c(C)[nH]c(C)c1S(=O)(=O)NCC(=O)Nc1cc(Cl)ccc1OC	.	-1.3	.
CNC(=O)[C@@H]1C[C@H](Oc2ccccc2)CN1C(=O)c1ccc(Cn2nc(C)cc2C)o1	-1.3%	37.8	.
